Screening data as filed in PubChem BioAssay.
Compounds with a hit are over-represented: about 4.1% of the library has one in this group of screens.
MIN6 prolif = inducers of beta-cell replication in MIN6 cells | proliferation, % at 10 µM | 330,000 compounds, 0.29% hits | MIN6 cells proliferation, ATPlite luminescence, 48 h; cells starved in 0.2% serum; 100% = growth in 10% serum | AID 2380;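 active = compounds whose signal lies at least 3.5 SD above the mean of all wells on their plate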;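 also: 0% = DMSO-treated cells in low-serum medium and 100% = 10% serum control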
p-CIP stab down = p/CIP protein destabilization. Q05BA5. F442A p/CIP-EGFP cells, EGFP fluorescence, 16 h. decrease of EGFP signal, % at 10 µM. 290,000 compounds, 0.01% hits. AID 1984;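 active = EGFP signal decrease of at least 30% at 10 µM or well 3 SD below plate mean, unless failing retest; inactive = the rest, including hits failing retest or dose response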
FAS TE block = blocks the thioesterase domain of human fatty acid synthase; P49327; inhibition, % at 15 µM; 360,000 compounds, 0.67% hits; recombinant FAS-TE, OMFH fluorogenic substrate, fluorescence endpoint; AID 602261;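 active = compounds whose normalised, plate-corrected inhibition of enzyme fluorescence in the single-dose primary screen is 50% or more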;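 also: 0% = DMSO with enzyme and 100% = substrate without enzyme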
MPTP block = permeability transition pore inhibition; inhibition, % at 10 µM; isolated mouse mitochondria, Ca2+ swelling absorbance, 30 min; 360,000 compounds, 1.4% hits;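 active = inhibition of 50% or more, scaled per plate between neutral and stimulator controls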;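 also: 0% = DMSO wells given calcium and 100% = 1 mM EGTA wells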
GRIN3A LBD mod = modulates the human NR3A ligand-binding domain; NR3A LBD differential scanning fluorimetry, Tm shift; 0% = protein alone, 100% = glycine-bound protein; Tm shift relative to glycine control, % at 25 µM; 340,000 compounds, 2.5% hits; AID 1259313;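 active = melting temperature shift of at least 10% of the positive control shift, at one fixed dose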
MPTP counter = Rhodamine 123 counter-screen of mitochondrial pore hits; shares compounds with MPTP block; isolated mitochondria, membrane potential, Rhodamine 123 fluorescence; inhibition, % at 10 µM; 5,000 compounds, 78% hits; AID 624504; in the data active = inhibition above about 22%;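 also: 0% = DMSO vehicle and 100% = positive control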
MPTP abs DR = MPTP inhibition, dose response swelling confirmation. isolated mitochondria swelling, absorbance. shares compounds with MPTP block. IC50, µM. 780 compounds, 58% hits; in the data active = IC50 below about 20 µM
MPTP cs DR = counter-screen for mitochondrial permeability transition pore inhibitors, dose response | shares compounds with MPTP block | 780 compounds, 49% hits | isolated mitochondria counterscreen, fluorescence read-out | AID 651564 | IC50, µM; in the data active = IC50 below about 80 µM
* = called active by the depositor; i = inactive; . = no result given; + = active, no number.

SMILES	MIN6 prolif	p-CIP stab down	FAS TE block	MPTP block	GRIN3A LBD mod	MPTP counter	others
O=C(O)COc1ccc(Cl)cc1Cl	1.4	.	-4.8	0.1	-0.1	.
O=C1NC(=O)N(c2ccccc2)C(=O)/C1=C/c1ccc(Sc2ccccc2)o1	.	-0.6	-4.2	51.1*	3.7	42.5*
CCC(=Nc1cccc(C(F)(F)F)c1)c1c(O)n(C)c(=O)n(C)c1=O	-1.4	-0.9	10.0	79.6*	2.1	0.6	MPTP abs DR=9.01*;MPTP cs DR=14.3*
COc1cc2c(cc1OC)[C@@H]1C(=O)c3ccc4c(c3O[C@@H]1CO2)C[C@H](C(C)C)O4	-3.9	-15.8	16.9	96.2*	1.3	83.5*
CCOC(=O)C1(CCCc2ccccc2)CCN(C2CCC2)CC1	-2.6	-4.2	-2.8	0.9	0.0	.
CCN1C(=O)/C(=C/c2ccc(N(CC)CC)cc2OC)C(=O)NC1=S	-5.0	-18.8	-2.9	65.8*	14.1*	-12.7
Fc1cccc(-c2ccc3c(c2)CNCc2cnnn2-3)c1	.	.	-1.7	0.3	.	.
CN1C(=O)C(=Cc2ccccc2OCc2ccccc2Cl)C(=O)N(C)C1=O	-1.6	-9.4	-5.5	61.1*	-0.7	44.2*
C/C(=N\NP(=S)(c1ccccc1)c1ccccc1)c1ccc(O)cc1O	-4.2	-12.1	12.3	1.9	-2.3	.
N#CC(C#N)=NNc1ccc(-n2ccc(C(F)(F)F)n2)cc1	-3.9	-19.7	18.1	77.9*	7.4	81.7*
Cc1ccc(Cn2ccccc2=N)cc1	.	3.3	-3.0	-1.9	-0.7	.
Oc1c(Cl)c(Cl)c(Cl)c(Cl)c1Cl	-7.7	.	39.9	72.9*	18.8*	88.2*
Cc1c(NC(NC(=O)CF)C(Cl)(Cl)Cl)c(=O)n(-c2ccccc2)n1C (stereo not drawn)	-0.4	9.0	-6.8	-1.1	-1.4	.
COc1cc2c(cc1OC)C1C(=O)c3ccc4c(c3OC1CO2)CC(C(C)C)O4 (stereo not drawn)	.	.	13.2	103.2*	-1.9	88.3*
CCOC(=O)c1[nH]c2ccc(OC)cc2c1C(SCC(=O)O)c1ccc(C(F)(F)F)cc1 (stereo not drawn)	-4.1	-4.1	1.8	1.1	-3.1	.
CCN1/C(=C\C=C\C2=[N+](CC)c3ccccc3C2(C)C)C(C)(C)c2ccccc21	-6.2	-671.7	-192.9	+	-402.7	83.8*
Nc1ccccc1C(=O)OCC(=O)Nc1ccc(Br)cc1F	-1.0	2.3	10.9	-0.7	-1.9	.
COc1cc(OC)c(OC)cc1/C=C1/C(=O)NC(=O)N(Cc2ccccc2)C1=O	-0.1	-7.8	-5.0	60.3*	1.8	36.6*
Oc1cc(Cl)ccc1Oc1ccc(Cl)cc1Cl	-5.9	.	25.3	91.9*	0.7	98.9*
Cc1cc(C)n(-c2ccc(NN=C(C#N)C#N)cc2)n1	-6.0	-5.2	0.5	84.4*	2.0	89.7*
CC(O)(CS(=O)(=O)c1ccc(F)cc1)C(=O)Nc1ccc(C#N)c(C(F)(F)F)c1 (stereo not drawn)	1.6	-10.7	.	.	.	.
COc1ccc(N2C(=O)NC(=O)/C(=C\c3ccc([N+](=O)[O-])s3)C2=O)cc1	-5.6	-9.7	-1.4	55.5*	-7.4	-13.1
CC(C)Oc1ccc(CCN)cc1Cl	-0.3	-0.7	-12.9	0.3	2.7	.
COc1ccc(CN2Cc3cnnn3-c3ccccc3C2C)cc1 (stereo not drawn)	.	.	-2.1	0.3	-2.6	.
CCCCOc1ccc(CCN)cc1Cl	-2.1	-9.1	-12.0	91.6*	-11.3	-16.9	MPTP abs DR=6.6*;MPTP cs DR=>80
CCC(=C(c1ccc(O)cc1)c1ccc(OCCN(C)C)cc1)c1ccccc1	.	.	-6.1	-1.4	.	.	MPTP abs DR=i;MPTP cs DR=>80
CCC(=Nc1ccc(OC)cc1OC)c1c(O)n(C)c(=O)n(C)c1=O	0.0	-12.0	-6.7	33.6	-1.7	.
